# Assay results taken from publication PMC13541613, “GHT-SELEX demonstrates unexpectedly high intrinsic sequence specificity and complex DNA binding of many human transcription factors”.
# Target: ZNF721 full-length (Homo sapiens, UniProt Q8TF20-2 1-923)
# Test: HT-SELEX; 20 mM HEPES pH 7, 140 mM KCl, 5 mM NaCl, 1 mM K2HPO4, 2 mM MgSO4, 100 uM EGTA, ZnSO4, 0.1% Tween20; room temperature, 1 h; high values mean tight binding
# Settings: protein: ivt; tags: eGFP (N-terminal); dsDNA, one strand shown
# How it was run: (§1)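 Bead-immobilised tagged transcription factor (full-length or DNA-binding-domain fragment), made in HEK293 lysate or cell-free extract, was incubated with a randomized 40-base DNA library. Binding was for 1 h at room temperature in HEPES/KCl low-stringency buffer with Tween20. After washing and heat elution, bound DNA was PCR-amplified over successive cycles and Illumina-sequenced (~3 million 60 bp reads per sample). Binding signal is a relative k-mer count in selected reads; higher means tighter binding.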
# Chain of ZNF721 full-length (Q8TF20 other isoform, or with tags, fused parts or gaps): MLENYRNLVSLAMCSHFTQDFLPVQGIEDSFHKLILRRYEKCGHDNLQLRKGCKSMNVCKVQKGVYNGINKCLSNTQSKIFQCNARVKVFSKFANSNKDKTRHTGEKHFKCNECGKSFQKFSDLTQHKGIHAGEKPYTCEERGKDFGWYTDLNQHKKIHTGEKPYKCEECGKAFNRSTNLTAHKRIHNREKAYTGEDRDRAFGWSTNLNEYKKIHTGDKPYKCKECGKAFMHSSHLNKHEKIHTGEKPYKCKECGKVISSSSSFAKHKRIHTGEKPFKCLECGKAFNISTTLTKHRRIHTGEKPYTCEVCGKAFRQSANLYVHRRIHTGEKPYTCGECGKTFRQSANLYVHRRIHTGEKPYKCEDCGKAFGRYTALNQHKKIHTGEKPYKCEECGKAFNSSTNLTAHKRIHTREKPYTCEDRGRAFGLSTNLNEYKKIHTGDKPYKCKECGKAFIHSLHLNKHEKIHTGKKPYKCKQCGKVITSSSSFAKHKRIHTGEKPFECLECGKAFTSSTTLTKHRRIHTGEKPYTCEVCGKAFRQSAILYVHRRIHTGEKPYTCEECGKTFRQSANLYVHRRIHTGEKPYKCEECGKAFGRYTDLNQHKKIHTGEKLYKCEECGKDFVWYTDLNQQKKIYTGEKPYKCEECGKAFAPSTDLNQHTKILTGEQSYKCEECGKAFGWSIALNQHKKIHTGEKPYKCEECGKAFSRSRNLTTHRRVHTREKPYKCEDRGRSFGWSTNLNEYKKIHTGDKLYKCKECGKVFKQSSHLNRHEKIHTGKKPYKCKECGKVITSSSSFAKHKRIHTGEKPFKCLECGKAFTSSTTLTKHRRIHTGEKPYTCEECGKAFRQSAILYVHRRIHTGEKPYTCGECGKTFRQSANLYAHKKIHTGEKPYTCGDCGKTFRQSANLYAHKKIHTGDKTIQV
row,Sequence,binding signal [relative 10-mer count]
1,CCCGACCCCA,0.112
2,ACCCCCACCA,0.145
3,GCACCACCCC,0.103
4,CCCCTCTCCC,0.107
5,GGGGGGGGGA,0.116
6,ACCCCATCCC,0.102
7,CTGCCCACCC,0.102
8,CCACCACCGC,0.11
9,CCCCCACCCG,0.174
10,CCACCCCGAC,0.136
11,AAAACAAGCA,0.157
12,AGCATACCCA,0.391
13,CACCCCAACC,0.142
14,CCTCCCCCTC,0.15
15,AACCCCACCC,0.141
16,CTCCCCCCCA,0.117
17,AGCGTACCCA,0.188
18,CCGCCCCCCA,0.141
19,ACCCCGACCC,0.102
20,CCAACCCCCA,0.13

row,Sequence,binding signal [relative 10-mer count]
1,AAAAGCATAC,0.149
2,CCCCCCCCTC,0.167
3,AAAAGCAGTC,0.111
4,ACACCACCCC,0.128
5,AAAAAAAAGA,0.116
6,AAAAAAGCGG,0.11
7,CAGCGTATCC,0.324
8,CACCTCCCCA,0.115
9,AGGTGGGTGG,0.149
10,CCACTCCCCC,0.12
11,AGGGTATCCA,0.133
12,ACCACCCGCC,0.125
13,GCATACCCAA,0.217
14,CCCAACCCAC,0.149
15,AAAAGCAGTA,0.17
16,CCACCCAACC,0.151
17,CCCACCACCC,0.562
18,CACCCCATCC,0.11
19,ACGCTTCATA,0.122
20,GAAAAAAACA,0.2

# Target: ZNF721 DBD1 (Homo sapiens, UniProt Q8TF20-2 29-461)
# Sequence (Q8TF20 17-449): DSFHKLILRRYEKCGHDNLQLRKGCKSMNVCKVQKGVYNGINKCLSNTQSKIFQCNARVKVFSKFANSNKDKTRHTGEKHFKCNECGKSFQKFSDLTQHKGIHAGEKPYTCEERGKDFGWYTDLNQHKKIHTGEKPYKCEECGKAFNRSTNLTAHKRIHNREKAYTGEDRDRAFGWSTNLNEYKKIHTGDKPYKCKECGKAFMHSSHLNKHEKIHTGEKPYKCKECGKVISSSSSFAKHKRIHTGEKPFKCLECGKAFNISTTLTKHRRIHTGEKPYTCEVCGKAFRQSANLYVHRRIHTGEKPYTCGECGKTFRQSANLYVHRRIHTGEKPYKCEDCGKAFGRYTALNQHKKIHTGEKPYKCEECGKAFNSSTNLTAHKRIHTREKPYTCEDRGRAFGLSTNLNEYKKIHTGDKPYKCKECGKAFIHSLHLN
# Test: as above
# Settings: protein: ivt; tags: eGFP (N-terminal); dsDNA, one strand shown
# How it was run: as §1
row,Sequence,binding signal [relative 10-mer count]
1,CCCGACCCCA,0.00399
2,ACCCCCACCA,0.00573
3,GCACCACCCC,0.00358
4,CCCCTCTCCC,0.00454
5,GGGGGGGGGA,0.00486
6,ACCCCATCCC,0.00367
7,CTGCCCACCC,0.00394
8,CCACCACCGC,0.00482
9,CCCCCACCCG,0.00587
10,CCACCCCGAC,0.00404
11,AAAACAAGCA,0.00638
12,AGCATACCCA,0.0246
13,CACCCCAACC,0.0061
14,CCTCCCCCTC,0.00807
15,AACCCCACCC,0.00294
16,CTCCCCCCCA,0.005
17,AGCGTACCCA,0.0311
18,CCGCCCCCCA,0.0066
19,ACCCCGACCC,0.00284
20,CCAACCCCCA,0.00486

row,Sequence,binding signal [relative 10-mer count]
1,AAAAGCATAC,0.0247
2,CCCCCCCCTC,0.00619
3,AAAAGCAGTC,0.00225
4,ACACCACCCC,0.00394
5,AAAAAAAAGA,0.00757
6,AAAAAAGCGG,0.0255
7,CAGCGTATCC,0.00174
8,CACCTCCCCA,0.00505
9,AGGTGGGTGG,0.00642
10,CCACTCCCCC,0.00436
11,AGGGTATCCA,0.00858
12,ACCACCCGCC,0.00445
13,GCATACCCAA,0.00968
14,CCCAACCCAC,0.0056
15,AAAAGCAGTA,0.0204
16,CCACCCAACC,0.00674
17,CCCACCACCC,0.0272
18,CACCCCATCC,0.00372
19,ACGCTTCATA,0.2
20,GAAAAAAACA,0.00289
